PD-1 reversal – activators reversing PD-1 mediated T-cell inhibition, primary screen, luminescence, primary human CD4 T cells, PD-L1 beads; 29,000 tested, under 10 active; AID 2316, 2010; activation, % (concentration not given with the values); CellTiter-Glo 96 h; call rule not given here;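 further: 0% = median vehicle wells and 100% = positive control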
STK33 inh – STK33 kinase inhibitors, primary screen, biochemical, luminescence, ADP-Glo, MBP substrate; Serine/threonine-protein kinase 33 (Homo sapiens), Q9BYT3; inhibition, % at 12.5 µM; 27,000 compounds, 0.44% hits; AID 2322, 2010; in the data active means inhibition above about 20%; inconclusive means no clear call, values can overlap the other calls
Target sequence (Q9BYT3 whole entry, looked up): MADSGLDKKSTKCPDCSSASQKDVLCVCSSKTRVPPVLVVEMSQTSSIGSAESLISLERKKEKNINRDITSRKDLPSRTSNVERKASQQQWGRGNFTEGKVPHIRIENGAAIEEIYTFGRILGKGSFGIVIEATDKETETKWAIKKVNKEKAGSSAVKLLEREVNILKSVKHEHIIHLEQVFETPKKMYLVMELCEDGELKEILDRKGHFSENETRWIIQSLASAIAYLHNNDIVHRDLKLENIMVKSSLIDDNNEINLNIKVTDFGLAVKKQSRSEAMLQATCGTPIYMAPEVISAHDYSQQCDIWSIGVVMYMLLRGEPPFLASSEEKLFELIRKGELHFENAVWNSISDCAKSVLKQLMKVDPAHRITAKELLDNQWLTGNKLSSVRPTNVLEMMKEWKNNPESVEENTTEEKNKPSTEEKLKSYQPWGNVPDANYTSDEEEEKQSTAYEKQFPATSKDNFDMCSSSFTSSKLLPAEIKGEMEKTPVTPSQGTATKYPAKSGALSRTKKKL
NOMO-1 viab – NOMO-1 AML cell viability reduction, primary screen, STK33 inhibitor project, CellTiter-Glo luminescence; NOMO-1 AML viability, 72 h; inhibition, % (no concentration beside the values); 37,000 compounds, 7.5% hits; in the data active means inhibition above about 80%; inconclusive means no clear call, values can overlap the other calls
* hit, by the source's call; ? = inconclusive; · = no result shown. The entries come from a sample that favours hits as a whole.

SMILES | PD-1 reversal | STK33 inh | NOMO-1 viab
NC(=O)[C@@H]1[C@H]2C(=O)O[C@H](c3ccccc3)[C@H](c3ccccc3)N2[C@H](c2ccc(OCCO)cc2)[C@@]12C(=O)Nc1ccc(C#CC3(O)CCCCCC3)cc12 | · | 22* | ·
O=C(c1nn2c(C(F)(F)F)cc(-c3cccs3)nc2c1Cl)N1CCCc2ccccc21 | -16 | 5 | 107*
C[C@@H]1CN([C@H](C)CO)C(=O)c2cccc(NC(=O)CCCCCC(=O)Nc3ccccc3N)c2O[C@@H]1CN(C)CC1CCCCC1 | 1 | · | 119*
C[C@@H]1CN([C@@H](C)CO)C(=O)c2cccc(NC(=O)Nc3ccc(F)cc3)c2O[C@H]1CN(C)Cc1ccc2c(c1)OCO2 | -7 | · | 113*
CC(C)(C)c1ccc(CSCC(=O)Nc2ccccc2C#N)cc1 | 0 | · | 36
CN1C(=O)[C@@]2(Cc3ccccc3)SSS[C@]1(CO)C(=O)N2C | -17 | -10 | 108*
C[C@H](CO)N1C[C@H](C)[C@H](CN(C)Cc2ccc(C(F)(F)F)cc2)Oc2c(NC(=O)Nc3ccc(F)cc3)cccc2C1=O | -2 | · | 69
Cc1cc(C)c2oc(-c3ccc(NC(=O)COc4ccc([N+](=O)[O-])cc4)cc3)nc2c1 | · | 1 | 67
C[C@@H]1CN([C@@H](C)CO)C(=O)c2cccc(NC(=O)Nc3ccccc3)c2O[C@@H]1CN(C)C(=O)Nc1cccc2ccccc12 | 1 | · | 106*
O=C(CSc1nc(N2CCCCC2)nc(N2CCCCC2)n1)Nc1ccc(F)cc1 | -2 | -5 | 48
CC(=O)Nc1nc(C23CC4CC(CC(C4)C2)C3)cs1 | 0 | · | 4
C[C@@H]1CN([C@H](C)CO)C(=O)c2cc(NC(=O)Nc3ccc(F)cc3)ccc2O[C@@H]1CN(C)Cc1ccc(Oc2ccccc2)cc1 | -2 | · | 124*
CCn1c(SCC(=O)Nc2ccccc2F)nnc1-c1ccc(Br)cc1 | · | -2 | 2
CC(C)(C)c1ccc(OCC(=O)Nc2ccccc2C(N)=O)c(Br)c1 | -1 | -1 | 23
COc1cc(O)c2c(c1)O[C@H](c1ccc(O)cc1)[C@@H](O)C2=O | · | 1 | ·
Cn1cnnc1SCC(=O)N1c2ccccc2Sc2ccc(C(F)(F)F)cc21 | -2 | 0 | 7
COc1ccccc1NC(=O)C1=C(C)NC2=C(C(=O)CC(c3ccc(OC)c(OC)c3)C2)C1c1ccc(C)o1 (stereo unspecified) | · | 1 | ·
COc1ccc(-c2c(-c3ccc(OCc4cnn(-c5ccccc5)c4)c(C)c3O)n[nH]c2C)cc1 | 1 | -1 | 24
CS(=O)(=O)N(CC(=O)Nc1cccc(Cl)c1Cl)Cc1ccccc1 | -1 | 1 | 27
CCOc1ccc(C)cc1S(=O)(=O)NCc1ccco1 | · | -1 | 7
CC12CC3(C)CC(C)(C1)CC(C(=O)NC(=S)NC(C)(C)C)(C2)C3 | 0 | · | 35
COC(=O)c1cc(OC)c(OC)cc1NC(=O)C(C)Oc1ccccc1C (stereo unspecified) | · | -4 | 1
C[C@H]1CN([C@@H](C)CO)C(=O)c2cccc(N(C)C)c2O[C@H]1CN(C)Cc1ccc(C(F)(F)F)cc1 | 0 | · | 27
COc1ccc(NC(=O)CSc2nnc(-c3ccncc3)o2)cc1 | 5 | 0 | -9
COc1ccc(Cl)cc1N(CC(=O)Nc1cc(Cl)ccc1C)S(C)(=O)=O | · | -4 | -11
SMILES | PD-1 reversal | STK33 inh | NOMO-1 viab
COc1ccc(Sc2ccccc2COC(C)=O)c(C(=O)O)c1 | 3 | · | 4
CC1(C)CC(=O)C=C(Sc2nc3ccccc3o2)C1 | -37 | -1 | 120*
CCOC(=O)c1sc(SCc2ccccc2)c2c1-c1sccc1N(C)S2(=O)=O | -1 | · | -18
C[C@H](CO)N1C[C@H](C)[C@@H](CN(C)Cc2ccc(C(=O)O)cc2)Oc2c(NC(=O)Nc3ccc4c(c3)OCO4)cccc2C1=O | · | · | 11
COc1cccc(-c2nn(-c3ccccc3)cc2C(=O)n2nnc3ccccc32)c1 | -10 | 2 | 128*
C[C@@H]1CN([C@@H](C)CO)C(=O)c2cccc(NC(=O)C3CCCCC3)c2O[C@H]1CN(C)Cc1ccc(Oc2ccccc2)cc1 | -5 | · | 120*
C[C@H]1CN([C@@H](C)CO)C(=O)c2cccc(NC(=O)Nc3ccc(F)cc3)c2O[C@H]1CN(C)C(=O)Nc1cccc2ccccc12 | -2 | · | -4
O=C(CC(NC1CC1)C(=O)O)c1ccc(Cl)cc1 (stereo unspecified) | 0 | 0 | 30
C[C@@H]1CN([C@H](C)CO)C(=O)Cc2cc(NS(=O)(=O)c3ccc(F)cc3)ccc2O[C@H]1CN(C)Cc1ccccc1 | · | -3 | 18
COC(=O)c1cc2c(C)nn(-c3ccccc3)c2s1 | 0 | · | 9
C[C@H]1CN([C@@H](C)CO)C(=O)c2cccc(NC(=O)Nc3ccc(C(F)(F)F)cc3)c2O[C@@H]1CN(C)Cc1ccc(C(F)(F)F)cc1 | -5 | · | 113*
CC(C)(C)NS(=O)(=O)c1ccc(NC(=O)CSc2nc3ccccc3s2)cc1 | -1 | 2 | 15
COc1cc2oc(-c3ccc(O)c(O)c3)c(OC)c(=O)c2c(O)c1OC | · | 1 | ·
CN1CCCCC1CCN1c2ccccc2Sc2ccc(S(C)=O)cc21 (stereo unspecified) | 7 | -3 | 20
C[C@@H]1CN([C@H](C)CO)C(=O)c2cccc(NC(=O)c3ccc(-c4nccs4)cc3)c2O[C@H]1CN(C)Cc1ccccc1 | -7 | · | 73
Cn1c(SCC(=O)Nc2c(F)cc(F)cc2Br)nnc1-c1cnccn1 | 2 | -5 | 14
COc1ccc(CN2C(=O)C(O)(CC(=O)c3cccs3)c3ccccc32)cc1OC (stereo unspecified) | 0 | -2 | 106*
COc1ccc(NC(=O)Nc2ccc3c(c2)CC(=O)N([C@@H](C)CO)C[C@@H](C)[C@@H](CN(C)Cc2ccc(C(=O)Nc4ccccc4N)cc2)O3)cc1 | 1 | · | 86*
COc1cc(CNCc2ccccc2)cc(I)c1OCC#N | -2 | 1 | 35
C[C@@H]1CN([C@H](C)CO)C(=O)Cc2cc(NC(=O)Cc3cn(C)c4ccccc34)ccc2O[C@@H]1CN(C)Cc1ccc(-c2ccccc2)cc1 | -5 | -2 | 110*
C[C@@H]1CN([C@H](C)CO)C(=O)c2cccc(NC(=O)c3nc4ccccc4s3)c2O[C@H]1CN(C)Cc1ccc(Cl)c(Cl)c1 | -3 | · | 91*
COc1cc(NC(=O)COc2ccccc2OC)cc(OC)c1 | · | -1 | -15
O=C(CCCCCN1C(=O)c2cccc3cccc(c23)C1=O)NO | -20 | 2 | 97*
C[C@@H]1CN([C@@H](C)CO)C(=O)c2cc(NC(=O)Nc3ccc(C(F)(F)F)cc3)ccc2O[C@@H]1CN(C)Cc1ccc(-c2ccccc2)cc1 | -5 | · | 126*
C[C@H]1CN([C@@H](C)CO)C(=O)Cc2cc(NC(=O)CCC(F)(F)F)ccc2O[C@H]1CN(C)S(=O)(=O)c1ccc(Cl)cc1 | · | -2 | 109*
SMILES | PD-1 reversal | STK33 inh | NOMO-1 viab
CCOC(=O)c1c(NC(=O)CSc2nc(C)ccc2C#N)sc2c1CCC2 | · | -1 | ?
C[C@H](CO)N1C[C@H](C)[C@@H](CN(C)Cc2ccc(-c3ccccc3)cc2)Oc2ccc(NS(=O)(=O)c3ccc(Cl)cc3)cc2C1=O | -1 | · | 62
C[C@@H]1CN([C@@H](C)CO)C(=O)c2cc(NS(=O)(=O)c3ccc(Cl)cc3)ccc2O[C@H]1CN(C)Cc1ccccc1 | · | · | 28
CCc1ccc(NS(=O)(=O)c2ccc(OC)cc2)cc1 | 3 | · | 113*
O=C1C[C@@](C(=O)NCc2ccccc2)(c2ccc([N+](=O)[O-])cc2)[C@@H](c2ccc(CO)cc2I)N1CC12CC3CC(CC(C3)C1)C2 | · | 1 | ·
COc1cc(-n2nnnc2SCC(=O)Nc2cccc(Cl)c2Cl)c(OC)cc1Cl | -1 | 4 | 46
C=CC[C@]1(C(=O)NCCN2CCOCC2)COC(c2ccc(OCCCO)cc2)=N1 | · | -1 | ·
